Shown are actives, neighbours in structure and some others; about 19% of the full set was active somewhere.
MARV entry inh: inhibitors of Marburg virus binding or cell entry | Potency, µM (series often up to 37.8 µM), without a hit: at the top dose activity change, negative = inhibition, most hits filed as inhibitors | Marburg virus pseudotyped entry inhibition, cell reporter | hit rate 1.8% among 300,000; calls by dose curve; tested in HEK293 cells; further: potency means the concentration at half of the fitted maximal effect; on the % scale 0 is the no-effect control and ±100 the full control effect
Lassa entry inh: Lassa virus entry inhibition; Lassa virus pseudotype entry inhibition, cell reporter; Potency, µM (titrated, usually from 37.9 µM), for the others: top-dose activity change, negative = inhibition, actives largely listed as inhibitors; hit rate 1.2% among 300,000; AID 540256; calls by dose curve; tested in HEK293 cells; further: potency means the concentration at half of the fitted maximal effect; on the % scale 0 is the no-effect control and ±100 the full control effect; nearly all actives have a fitted effect of over 50% in size
Shiga inhibitor: blocks Shiga toxin action in Vero cells | inhibition, % at 38.7 µM | hit rate 9.2% among 290,000 | Vero cells, Shiga toxin protein synthesis inhibition reporter | AID 2315; in the data active means inhibition mostly above about 28%, no sharp cut-off; inactive means mostly below about 43%; further: 0% is about no effect
CHX counter: counter-screen hit for Shiga toxin inhibitors, cycloheximide | cell reporter, cycloheximide protein synthesis inhibition counterscreen | max response, % | hit rate 12% among 300,000; in the data active means max response mostly above about 13%, no sharp cut-off; inactive means mostly below about 14%; further: read at 38.3 µM for the half of the compounds with a filed dose; 0% is about no effect
Pf growth 48h: inhibits P. falciparum growth in the first generation, 48 h | P. falciparum luciferase growth in erythrocytes, 48 h | Potency, µM (titrated, usually from 28.7 µM), without a hit: at the highest dose activity change, negative = inhibition, most hits filed as inhibitors | hit rate 5.9% among 310,000; further: potency means the concentration at half of the fitted maximal effect; on the % scale 0 is the no-effect control and ±100 the full control effect
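First compound was added to culture medium, then infected red cells at 0.1% parasitemia and 2% hematocrit (final). After incubation at 37 C under 5% CO2, luciferase detection reagent was dispensed and light output recorded.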
Pf growth 96h: P. falciparum growth inhibition at 96 hours. P. falciparum luciferase reporter growth, 96 h. Potency, µM (series often up to 28.7 µM), without a hit: top-dose activity change, negative = inhibition, most hits filed as inhibitors. hit rate 6.9% among 320,000; further: potency means the concentration at half of the fitted maximal effect; on the % scale 0 is the no-effect control and ±100 the full control effect
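Delayed-death screen, second-generation endpoint: infected erythrocytes, 2% hematocrit, 0.05% parasitemia final; 96 hours at 37 C, 5% CO2; luciferase detection reagent; luminescence decrease equals reduced growth.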
The depositor's hits bear a star; [ ] = remark or other dose. Unless noted, the call rests on the fitted dose curve; in most records, active means well fitted inhibition curve with a large enough effect; inconclusive means small, poorly fitted or top-dose-only effect, or another doubt; inactive means no such curve, though single readings can be large or run the other way.

Results for O=C(Oc1ccc2c3c(c(=O)oc2c1)CCC3)c1ccco1 ?
MARV entry inh: 4%; Lassa entry inh: 4%; Shiga inhibitor: 7; CHX counter: -1; Pf growth 48h: inconclusive

How did COc1cccc(/C=C/C(=O)OCC(=O)c2c[nH]c3ccccc23)c1OC do in these assays?
MARV entry inh: 2%; Lassa entry inh: 12%; Shiga inhibitor: 32; CHX counter: 11*; Pf growth 48h: inconclusive; Pf growth 96h: -90%

How did COc1ccc(C)cc1NC(=O)C(OC(=O)CNC(=O)c1ccc(Oc2ccccc2)cc1)c1ccccc1 (stereo not given) do in these assays?
MARV entry inh: 6%; Lassa entry inh: 14%; Shiga inhibitor: 16; CHX counter: -1; Pf growth 48h: 2%; Pf growth 96h: 16%

What do the screens show for `CCOC(=O)c1cnc2c(C)c(Cl)ccc2c1NCCCN1CCOCC1`?
CHX counter: -3; Pf growth 48h: -29%; Pf growth 96h: 32%

What do the screens show for `COc1ccc(C2=NN(C(=O)/C=C/c3ccccc3)C(c3ccccc3)C2)c(OC(C)=O)c1` (stereo not given)?
MARV entry inh: inconclusive; Lassa entry inh: inconclusive; Shiga inhibitor: -3; CHX counter: 5; Pf growth 48h: 13µM*; Pf growth 96h: inconclusive

How did COc1ccc(-c2ccnc3c(C#N)cnn23)cc1 do in these assays?
MARV entry inh: 0%[46.1 µM]; Lassa entry inh: -29%; Shiga inhibitor: -4; CHX counter: -3; Pf growth 48h: 30%; Pf growth 96h: 48%

Results for O=C(c1cc(Cl)ccc1OCc1ccccc1)N1CCOCC1 ?
MARV entry inh: 25%[46.1 µM]; Lassa entry inh: -10%[46.1 µM]; Shiga inhibitor: 26; CHX counter: 20*; Pf growth 48h: 31%; Pf growth 96h: 9%

How did CCCCOc1cccc(C(=O)Nc2cccc3ccc(C)nc23)c1 do in these assays?
MARV entry inh: 2%[46.1 µM]; Lassa entry inh: inconclusive

How did COc1ccc(C2=Nc3ccc(C)cc3C(c3ccccc3)N2CC(=O)NN)cc1 (stereo not given) do in these assays?
MARV entry inh: inconclusive; Lassa entry inh: -12%[46.1 µM]; Shiga inhibitor: -1; CHX counter: 11; Pf growth 48h: -11%; Pf growth 96h: 1.9µM*

How did Cc1ccc(S(=O)(=O)N2CCCC2C(=O)Nc2nc3ccccc3s2)cc1 (stereo not given) do in these assays?
MARV entry inh: -1%; Lassa entry inh: 0%; Shiga inhibitor: 7; CHX counter: 14*; Pf growth 48h: inconclusive; Pf growth 96h: inconclusive

What do the screens show for `COC1OC2COC(c3ccccc3)OC2C(=O)C1NC(=O)c1ccccc1` (stereo not given)?
MARV entry inh: 6%; Lassa entry inh: 6%[46.1 µM]

How did COCCn1c(C)cc(C(=O)CSc2nc(C)cc(C)c2C#N)c1C do in these assays?
MARV entry inh: inconclusive; Lassa entry inh: -6%; Shiga inhibitor: -23; CHX counter: -6; Pf growth 48h: inconclusive

How did CC1(c2nnc(-c3ccc(F)cc3)o2)CC(c2ccc(Cl)cc2)=NO1 (stereo not given) do in these assays?
Shiga inhibitor: -3; CHX counter: -5; Pf growth 48h: 59%; Pf growth 96h: 76%

How did COc1ccc(N2CC(C(=O)Nc3ccc4c(c3)OCCO4)CC2=O)cc1 (stereo not given) do in these assays?
MARV entry inh: 1%; Lassa entry inh: 8%; Shiga inhibitor: 20; CHX counter: 16; Pf growth 48h: 4%; Pf growth 96h: 18%

Results for O=C1/C(=C/c2cccs2)SC(=S)N1CC(=O)N1CCCCC1CCO (stereo not given) ?
Shiga inhibitor: 18; CHX counter: 15*; Pf growth 48h: -7%; Pf growth 96h: 16%

How did COc1ccccc1CO/N=C/NC(=O)c1c(OC)ccnc1Oc1ccc(F)cc1 do in these assays?
MARV entry inh: -24%; Lassa entry inh: 3%; Shiga inhibitor: 19; CHX counter: 5; Pf growth 48h: inconclusive; Pf growth 96h: inconclusive

How did COc1cccc(CC2(CO)CCCN(Cc3cn(C)c4ccccc34)C2)c1 (stereo not given) do in these assays?
Shiga inhibitor: -15; CHX counter: 2; Pf growth 48h: inconclusive; Pf growth 96h: 10%

What do the screens show for `O=C(Nc1ccccc1Br)C1CC(=O)N(c2ccc3c4c(cccc24)CC3)C1` (stereo not given)?
MARV entry inh: 10µM*; Lassa entry inh: inconclusive; Shiga inhibitor: -5; CHX counter: 0; Pf growth 48h: 1%; Pf growth 96h: 32%

What do the screens show for `CCc1cccc(CN2CCC(CNC(=O)Nc3ccc(Cl)cc3)CC2)c1`?
Shiga inhibitor: -11; CHX counter: -1; Pf growth 48h: 4.7µM*; Pf growth 96h: inconclusive

What do the screens show for `COc1ccccc1-n1c(SCC(=O)Nc2nnc(C)s2)nc2c(c1=O)SCC2`?
MARV entry inh: -13%; Lassa entry inh: -15%; Shiga inhibitor: 18; CHX counter: 4; Pf growth 48h: 0%; Pf growth 96h: 12µM*

Results for O=C(NCC1CCCO1)Nc1ccccc1 (stereo not given) ?
MARV entry inh: 16%; Lassa entry inh: -13%; Shiga inhibitor: -1; CHX counter: -1; Pf growth 96h: 43%

How did Cc1ccc(-c2nc(-c3cccnc3)sc2CC(=O)O)cc1 do in these assays?
Shiga inhibitor: 21; CHX counter: -3; Pf growth 48h: -3%; Pf growth 96h: -8%

What do the screens show for `COc1cc(NC(=O)c2ccc(C)cc2C)ccc1NC(=O)c1cc2ccccc2o1`?
Shiga inhibitor: -3; CHX counter: -2; Pf growth 48h: 56%; Pf growth 96h: inconclusive

How did c1ccc(NCc2nc3ccccc3n2CCOc2ccccc2)cc1 do in these assays?
MARV entry inh: inconclusive; Lassa entry inh: 17%; Shiga inhibitor: active; CHX counter: 16*; Pf growth 48h: -18%; Pf growth 96h: inconclusive

Results for CC(C(=O)O/N=C(\N)c1ccccn1)c1ccc([N+](=O)[O-])cc1 (stereo not given) ?
Shiga inhibitor: 70*; CHX counter: 40*; Pf growth 48h: 34%; Pf growth 96h: 10%

Results for CC(=O)Nc1nccc(-c2cc(-c3ccccc3)no2)n1 ?
Shiga inhibitor: 53*; CHX counter: 30*; Pf growth 48h: 191%; Pf growth 96h: 114%

What do the screens show for `O=C1/C(=C/c2ccccc2F)SC(=S)N1CC(=O)N1CCCCC1c1cccnc1` (stereo not given)?
Shiga inhibitor: 9; CHX counter: -4; Pf growth 48h: -7%; Pf growth 96h: 15µM*

Results for CCOC(=O)N=Nc1c2ccccc2c2nc3no[nH]c3nc12 ?
MARV entry inh: inconclusive; Lassa entry inh: inconclusive; Shiga inhibitor: 27; CHX counter: 5; Pf growth 48h: 1µM*; Pf growth 96h: 19%

How did CC(C)=Cc1oc2ccc([N+](=O)[O-])cc2c1N1CCOCC1 do in these assays?
MARV entry inh: inconclusive; Lassa entry inh: 8%[46.1 µM]; Shiga inhibitor: 65*; CHX counter: 21*; Pf growth 48h: inconclusive; Pf growth 96h: inconclusive

Results for COc1ccc(CNC(=O)C(=O)NCc2ccncc2)cc1 ?
MARV entry inh: 11%; Lassa entry inh: 6%; Shiga inhibitor: -5; CHX counter: 10; Pf growth 48h: 7%; Pf growth 96h: 20%

Bioassay records: PubChem, National Center for Advancing Translational Sciences (NCATS)
